Assay outcomes as filed in PubChem BioAssay.
This is a sample that favours compounds with a hit; in the whole collection about 9.8% have one here.
CBFb-RUNX1 inh: blocks binding between human CBF-beta and RUNX1; Q01196+Q13951; AlphaScreen CBFb-His/RUNX1-biotin binding, biochemical; Potency, µM (series often up to 59.8 µM), usual class: inhibitors; 230,000 tested, under 10 active; AID 1477
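AlphaScreen proximity signal reports loss of binding between His-tagged CBF-beta and biotin-labelled RUNX1, each at 30 nM. Proteins are pre-associated for 20 minutes, compounds added for 15 minutes, then beads for 90 minutes, all at ambient temperature.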
HttQ103 aggreg: mutant huntingtin aggregation inhibition; PC12 HttQ103-GFP aggregates, Acumen cytometry, 40 h; Potency, µM (titrated, usually from 46.1 µM), usual class: inhibitors; actives 1.1% (n = 220,000); AID 1688; further: nearly all actives have a fitted effect of over 60% in size
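Ecdysone-promoter PC12 model expressing HTT exon 1 Q103 fused to GFP, induced by tebufenozide at 100 nM final. Compounds titrated; aggregates sized 1–25 µm scored on a 488 nm laser cytometer.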
HPGD inh: inhibitors of human 15-hydroxyprostaglandin dehydrogenase (HPGD) | P15428 | purified HPGD, NADH fluorescence kinetic, PGE2 substrate | Potency, µM, hits mostly inhibitors | actives 4.3% (n = 150,000); active means well fitted inhibition curve with a large enough effect, not every such curve was filed as active; inconclusive means small, poorly fitted or top-dose-only effect, or another doubt; inactive means no such curve, though single readings can be large or run the other way
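NADH formation kinetics: reaction with 30 uM PGE2 and 1 mM NAD+ (final), 20 nM enzyme, Tris-HCl pH 8 with Tween 20, after 15 min compound preincubation at room temperature. Fluorescence change, last versus first of five reads.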
ALDH1A1 block: inhibitors of human aldehyde dehydrogenase 1A1. Purified ALDH1A1, NADH fluorescence, propionaldehyde substrate. AID 1030. actives 7.3% (n = 220,000). Potency, µM (doses to about 75.3 µM), hits mostly inhibitors; active means well fitted inhibition curve with a large enough effect, not every such curve was filed as active; inconclusive means small, poorly fitted or top-dose-only effect, or another doubt; inactive means no such curve, though single readings can be large or run the other way
Target sequence (P00352 whole entry, looked up): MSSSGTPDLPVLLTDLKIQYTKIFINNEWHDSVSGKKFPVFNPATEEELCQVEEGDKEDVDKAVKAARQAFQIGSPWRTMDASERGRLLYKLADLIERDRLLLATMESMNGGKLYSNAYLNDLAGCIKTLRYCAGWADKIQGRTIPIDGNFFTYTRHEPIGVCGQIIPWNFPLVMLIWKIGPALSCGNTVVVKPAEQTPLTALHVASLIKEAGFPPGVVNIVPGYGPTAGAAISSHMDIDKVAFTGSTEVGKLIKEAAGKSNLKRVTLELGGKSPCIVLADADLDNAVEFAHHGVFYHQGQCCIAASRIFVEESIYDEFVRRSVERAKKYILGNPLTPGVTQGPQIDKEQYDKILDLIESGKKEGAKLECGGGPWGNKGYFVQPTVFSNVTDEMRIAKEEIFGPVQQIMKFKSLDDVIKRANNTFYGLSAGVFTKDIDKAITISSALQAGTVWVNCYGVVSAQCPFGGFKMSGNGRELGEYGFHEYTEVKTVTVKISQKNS
JMJD2E inh: JMJD2E (human) inhibition. JMJD2E catalytic domain, FDH-coupled NADH fluorescence (FDH is formaldehyde dehydrogenase). B2RXH2. actives 1.6% (n = 230,000). Potency, µM (highest dose often 57.1 µM), usual class: inhibitors; active means well fitted inhibition curve with a large enough effect, not every such curve was filed as active; inconclusive means small, poorly fitted or top-dose-only effect, or another doubt; inactive means no such curve, though single readings can be large or run the other way; further: nearly all actives have a fitted effect of over 50% in size
HTT cytoprotect: cytoprotection in Huntington HTT-Q103 PC12 cell model | PC12 HTT-Q103 induced, cytoprotection, ATP luminescence, 40 h | Potency, µM (series often up to 56.4 µM), usual class: activators | actives 0.14% (n = 230,000) | AID 1471; further: nearly all actives have a fitted effect of over 45% in size
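Readout: ATPlite luminescence (ATP level). Model: stable PC12, inducible Htt exon1 Q103-GFP. Inducer: tebufenozide, 100 nM final. Compounds: dose series. No G418 in medium.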
HPGD inh cf: confirmation of human HPGD inhibitors; shares compounds with HPGD inh; recombinant HPGD, NADH fluorescence, PGE2 substrate; Potency, µM (doses to about 57.1 µM), hits mostly inhibitors; actives 90% (n = 90); AID 2429; calls by dose curve
Hits are given with their value; . = inactive; ? = inconclusive; / = no result given; [ ] = remark or other dose. Unless noted, the call rests on the fitted dose curve; in most records, active means well fitted curve in the direction sought with a large enough effect; inconclusive means small, poorly fitted or top-dose-only effect, or another doubt; inactive means no such curve, though single readings can be large; an effect the other way counts as inactive or inconclusive.

SMILES	CBFb-RUNX1 inh	HttQ103 aggreg	HPGD inh	ALDH1A1 block	JMJD2E inh	HTT cytoprotect	HPGD inh cf
Fc1ccccc1CSc1nc2ncc(Br)cc2[nH]1	.	.[9.22 µM]	0.794µM	.	.	.	0.631µM
CC(C)(C)n1cnc2cc(NS(=O)(=O)c3ccccc3)ccc21	.	.	?	.	.	.	/
CC(C)(C)C(=O)[C@@H]1[C@@H]2C(=O)N(c3ccc4c(c3)OCCO4)C(=O)[C@@H]2C2c3ccccc3C=CN21 (stereo not given in full)	.	.	?	?	.	.	/
CO[C@H]1/C=C/O[C@@]2(C)Oc3c(C)c(O)c4c(O)c(c(/C=N\N5CCN(C6CCCC6)CC5)c(O)c4c3C2=O)NC(=O)/C(C)=C\C=C\[C@H](C)[C@H](O)[C@@H](C)[C@@H](O)[C@@H](C)[C@H](OC(C)=O)[C@@H]1C	/	.	/	/	/	.	/
CCN(CC)CCNC(=O)c1c(C)[nH]c(/C=C2\C(=O)Nc3ccc(F)cc32)c1C	/	?	/	/	/	.	/
COc1ccc(OC)c(NC(=O)CSc2nncc3ccc(OC)c(OC)c23)c1	.	.[9.22 µM]	/	/	?	.[10 µM]	/
Cc1ccc(CCNC(=O)C2CCC(CNc3c(N4CCC(C)CC4)c(=O)c3=O)CC2)cc1 (stereo not given)	.[2.36 µM]	.	?	.	.	/	14.1µM
O=C(NCCc1ccccc1)C1CCC(CNc2c(N3CCCCC3)c(=O)c2=O)CC1 (stereo not given)	.[2.36 µM]	.	6.31µM	.	.	/	6.31µM
Cc1oc(-c2cccc(Cl)c2)nc1CSc1nc2c(c(=O)[nH]1)CCC2	.[2.36 µM]	.	0.562µM	.	.	/	1.26µM
Cc1ccc(C)c(Cn2nnc3c(=O)[nH]c(C(=O)NCc4ccco4)nc32)c1	.	.	0.562µM	.	.	.	0.316µM
O=C(c1ccccc1)c1ccccc1C(=O)N1CCN(C(=O)c2ccccc2)CC1	.	.	/	.	.	.	/
CN1CCN(/N=C/c2c3ccccc3c(Cl)c3ccccc23)CC1	?	?	/	.	.	.[10 µM]	/
CC(=O)Oc1ccc2c(C)cc(=O)oc2c1C(=O)c1ccccc1	.	.	.	?	?	/	/
COCCNC(=O)C1CCC(Cn2c(=S)[nH]c3ccccc3c2=O)CC1 (stereo not given)	.	.	1.78µM	.	.	.[0.074 µM]	1.12µM
O=C(CSc1nc2ncc(Br)cc2[nH]1)c1cccc([N+](=O)[O-])c1	.	.	7.94µM	?	.	.[10 µM]	2.24µM
CCN(CC)C(=O)c1sc2nc(-c3cccs3)cc(-c3ccc(Cl)cc3)c2c1N	.	.	6.31µM	?	?	.	10µM
O=C1ON=C(c2ccccc2)/C1=C/c1ccc(-c2ccccc2[N+](=O)[O-])o1	?	.	1.58µM	10µM	?	/	0.447µM
O=C(CSc1n[nH]c(-c2ccccc2)n1)Nc1ncc(Br)cc1Br	.	.	0.794µM	.	.	.	1.41µM
O=C(c1ccc(N2CCCC2=O)cc1)N1CCCCCC1	.	.	0.224µM	?	.	.	0.282µM
Cc1ccc(NS(=O)(=O)c2cc(C(=O)N3CCc4ccccc4C3)ccc2Cl)cc1	.	.	.	.	.	.	.
Cn1c(CN2CCOCC2)nnc1SCc1ccc(C#N)cc1	.	/	/	.	.	/	/
O=C(CCc1ccc(Oc2cc([N+](=O)[O-])cc([N+](=O)[O-])c2)cc1)NC1CCCC1	.	.	15.8µM	.	.	.[10 µM]	5.01µM
Cc1nnc(SCC(=O)NCc2ccc(F)cc2)[nH]c1=O	.	.	/	?	.	.	/
COc1ccccc1CNC(=O)C(=O)NCC1CCCO1 (stereo not given)	.	.	.	.	.	.[1.9 µM]	/
CN(C)C(=O)c1ccc(-c2nc(Nc3ccncc3)c3ccccc3n2)cc1	/	/	0.159µM	.	?	.	0.112µM
O=C(c1csnn1)N1CCC2(CC1)CCN(c1ncccn1)CC2	/	/	.	.	/	.	/
COC(=O)[C@@]1(Cc2ccc(F)cc2)[C@H]2c3cc(C(=O)N(C)C)n(Cc4ccc(O)c(OC)c4)c3C[C@H]2CN1C(=O)c1ccccc1	.	/	.	.	.	.	/
N#C/C(=N\Nc1ccccc1)C(=N)N1CCCCCC1	.	.[9.22 µM]	/	/	.	.[10 µM]	/
